One may read the inhibition as the change of the read-out against control, counted positive when it falls.

Molecules are shown by their SMILES. The campaign covered roughly 5,600 compounds. About 390 (7%) showed an effect of 50% or more. The entries come from a sample that favours strong results as a whole.

Results on 65 compounds are retold here after ChEMBL document CHEMBL4808148, “HDAC6 screening dataset using tau-based substrate in an enzymatic assay yields selective inhibitors and activators” (2021).

The test deals with T1, Protein deacetylase HDAC6 (Homo sapiens) (UniProt Q9UBN7).
T1 sequence (whole entry): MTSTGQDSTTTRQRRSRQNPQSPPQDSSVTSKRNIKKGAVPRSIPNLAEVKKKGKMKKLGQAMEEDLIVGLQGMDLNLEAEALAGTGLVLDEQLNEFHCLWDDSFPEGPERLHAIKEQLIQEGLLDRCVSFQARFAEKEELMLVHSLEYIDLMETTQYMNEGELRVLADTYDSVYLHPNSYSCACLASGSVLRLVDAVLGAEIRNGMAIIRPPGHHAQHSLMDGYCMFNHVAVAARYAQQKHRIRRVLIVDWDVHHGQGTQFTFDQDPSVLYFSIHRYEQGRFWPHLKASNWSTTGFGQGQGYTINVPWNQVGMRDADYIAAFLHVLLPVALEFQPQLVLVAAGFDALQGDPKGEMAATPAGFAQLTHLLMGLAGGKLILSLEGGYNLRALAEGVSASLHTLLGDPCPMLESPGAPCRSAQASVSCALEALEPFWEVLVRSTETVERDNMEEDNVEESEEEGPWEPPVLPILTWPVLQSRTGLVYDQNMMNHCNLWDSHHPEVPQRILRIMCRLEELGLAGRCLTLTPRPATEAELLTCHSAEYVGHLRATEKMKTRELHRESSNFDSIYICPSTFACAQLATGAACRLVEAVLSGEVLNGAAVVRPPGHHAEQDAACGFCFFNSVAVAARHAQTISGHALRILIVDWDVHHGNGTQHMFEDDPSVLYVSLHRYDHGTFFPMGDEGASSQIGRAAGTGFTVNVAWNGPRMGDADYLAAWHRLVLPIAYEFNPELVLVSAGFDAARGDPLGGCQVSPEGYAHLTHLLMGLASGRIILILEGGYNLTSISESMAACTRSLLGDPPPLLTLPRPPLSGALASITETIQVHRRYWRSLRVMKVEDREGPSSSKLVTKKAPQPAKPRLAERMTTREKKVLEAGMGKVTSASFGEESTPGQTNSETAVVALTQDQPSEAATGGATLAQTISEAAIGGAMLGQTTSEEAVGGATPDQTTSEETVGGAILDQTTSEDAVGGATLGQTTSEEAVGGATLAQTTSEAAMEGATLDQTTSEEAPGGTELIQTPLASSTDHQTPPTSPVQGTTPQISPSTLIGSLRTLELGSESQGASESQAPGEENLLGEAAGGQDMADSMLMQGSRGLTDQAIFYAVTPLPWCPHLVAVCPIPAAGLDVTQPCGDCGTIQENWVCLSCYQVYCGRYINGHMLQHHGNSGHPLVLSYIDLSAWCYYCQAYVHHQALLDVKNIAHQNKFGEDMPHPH
Conditions: at 10 µM.
For the compound `CCCCNc1nc(N)c2[nH]c(=O)n(Cc3ccc(OCCN(C)C)nc3)c2n1`, the inhibition was -9.47%.

For `O=c1cc(-c2ccccc2)oc2cc(O)cc(O)c12`, the inhibition is 101%.

On to `CCc1cc2c(cc1CC)CC(NC[C@H](O)c1ccc(O)c3[nH]c(=O)ccc13)C2`, for which the inhibition came to 15.6%.

As for `C[C@H](Nc1cc(-c2cnn(C)c2)cc(Nc2cnccn2)n1)c1ccc(F)cc1`, the inhibition was determined as 3.96%.

For the compound `C=CC[N+]12CC[C@@]34c5ccccc5N5/C=C6/[C@H]7C[C@H]8[C@@]9(CC[N@@+]8(CC=C)C/C7=C/CO)c7ccccc7N(/C=C(/[C@@H](C[C@@H]31)/C(=C\CO)C2)[C@H]54)[C@@H]69` (stereo not given in full), the inhibition was determined as 31.2%.

`O[C@@H]1[C@H](O)[C@@H](CCl)O[C@H]1n1cnc2c(NC3CC4CCC3C4)ncnc21` (mixture of isomers): the inhibition was 17.3%.

Turning to `Cc1cccc(C)c1NC(=O)c1ccc(N)cc1`, the inhibition is 7.12%.

For `COc1cccc(CN(C(=O)CC(C)(C)C)[C@H]2C[C@@H](C(=O)N3CCNCC3)N(Cc3ccc4c(c3)OCO4)C2)c1`, the inhibition was found to be 2.2%.

For the compound `C=CC(=O)Nc1cc2c(Nc3ccc(F)c(Cl)c3)ncnc2cc1OCCCN1CCOCC1`, the inhibition is 9.13%.

`C[C@@H](c1nc(-c2ccc(C#N)cc2)cs1)[C@](O)(Cn1cncn1)c1cc(F)ccc1F`: the inhibition stood at 13.7%.

For the compound `O=C(/C=C/c1c(C(=O)O)[nH]c2cc(Cl)cc(Cl)c12)Nc1ccccc1`, the inhibition came to 27.4%.

Take `COC(=O)Nc1nc2cc(SC(C)C)ccc2[nH]1`: the inhibition is 79.4%.

On to `C[C@H]1[C@H](C)CC[C@]2(C(=O)O)CC[C@]3(C)C(=CC[C@@H]4[C@@]5(C)C[C@@H](O)[C@H](O)[C@@](C)(CO)[C@@H]5CC[C@]43C)[C@H]12`, for which the inhibition came to -0.26%.

Consider `CCCCCCN(CCCCCC)C(=O)Cc1c(-c2ccc(F)cc2)[nH]c2ccccc12`, for which the inhibition was 0.87%.

Regarding `Cn1cc(-c2ccncc2)c(-c2ccc(OCc3ccc4ccccc4n3)cc2)n1`, the inhibition came out at 4.18%.

`Nc1cc2c3ccccc3ccc2c2ccccc12`: the inhibition worked out at 96%.

In the case of `CC(C)C[C@H](NC(=O)N1CCCCCC1)C(=O)N[C@H](Cc1cn(C)c2ccccc12)C(=O)N[C@H](Cc1ccccn1)C(=O)O`, the inhibition was -8.82%.

As to `CCCCOC(=O)c1ccc(N)cc1`, the inhibition was determined as 44.5%.

`COC(=O)c1ccccc1COc1ccccc1[N+](=O)[O-]`: the inhibition came to 35.8%.

Take `COc1c2occc2c(OC)c2c(=O)cc(C)oc12`: the inhibition was found to be -5.99%.

Regarding `COc1ccc2nc(NC(=O)Nc3ccccc3)sc2c1`, the inhibition was 109%.

On to `O=C(N[C@@H](Cc1c[nH]c2ccccc12)C(=O)O)c1ccc(Cl)cc1`, for which the inhibition was determined as 21.4%.

Regarding `CCc1ccc(OCc2ccccc2C(=O)Nc2ccc3nc(C)cc(N)c3c2)cc1`, the inhibition was determined as 80.4%.

For `COc1cc2nccc(Oc3ccc(NC(=O)Nc4ccc(F)cc4F)c(F)c3)c2cc1OC`, the inhibition is 10.8%.

As to `CN1CCCN=C1/C=C/c1cccs1`, the inhibition came out at 82.3%.

Turning to `CC(C)c1c(NC(=O)Nc2ccc(Cl)cc2)c(=O)n(-c2ccccc2)n1C`, the inhibition came to -4.84%.

As for `CC[N+](C)(CC)CCOC(=O)C(O)(c1ccccc1)C1CCCCC1` (stereo not given), the inhibition was determined as -2.19%.

For the compound `Cc1ccc(-c2csc3ncnc(SCCC(=O)O)c23)cc1`, the inhibition was determined as 22.2%.

For `Nc1nccc(-c2c(-c3ccc(F)cc3)ncn2C2CCCCC2)n1`, the inhibition is 10.1%.

For the compound `O=C(O)/C=C/c1ccc(O)c(O)c1`, the inhibition turned out to be -8.03%.

As to `COc1ccc2[nH]c(SCc3ncc(C)c(OC)c3C)nc2c1`, the inhibition turned out to be 62.8%.

Take `O=C1NC(=O)c2cc(Nc3ccc(F)cc3)c(Nc3ccc(F)cc3)cc21`: the inhibition is 41.3%.

For `O=C(c1c(O)nc2cc(Cl)ccc2c1O)C1CC1`, the inhibition worked out at -2.41%.

In the case of `COC(=O)C1=C(C)NC(C)=C(C(=O)O[C@@H]2CCCN(Cc3ccccc3)C2)[C@@H]1c1cccc([N+](=O)[O-])c1`, the inhibition worked out at 16.7%.

Take `CN1CCc2c(c3ccccc3n2Cc2ccc(C(=O)NO)cc2)C1`: the inhibition turned out to be 101%.

Regarding `CC(O)CCCCn1c(=O)c2c(ncn2C)n(C)c1=O` (stereo not given), the inhibition was determined as 14.8%.

For the compound `C[C@H](NC[C@H](O)CP(=O)(O)Cc1ccccc1)c1ccc(Cl)c(Cl)c1`, the inhibition came to -2.08%.

On to `CCN(CC)CCOC(=O)C(Cc1cccc2ccccc12)CC1CCCO1` (stereo not given), for which the inhibition was found to be 2%.

Consider `CC(=O)NC(C(=O)O)C(C)(C)SN=O` (stereo not given), for which the inhibition came to 2.51%.

For `Nc1nc2cc(-c3ccc4ncc(C(=O)N5CCOCC5)n4c3)ccc2o1`, the inhibition was 17.8%.

Regarding `CC(C)NCC(O)COc1ccc(CC(N)=O)cc1` (stereo not given), the inhibition was determined as 4.66%.

As to `CCOC(=O)c1ccc(OCCC2CCN(c3ccc(C)nn3)CC2)cc1`, the inhibition amounted to 19.2%.

In the case of `Cc1ccsc1C(=CCCN1CCC[C@@H](C(=O)O)C1)c1sccc1C`, the inhibition was 20.9%.

As to `O=C(O)c1cc(O)c2c(c1)[C@@H]([C@H]1c3cc(C(=O)O)cc(O)c3C(=O)c3c(O[C@H]4O[C@H](CO)[C@@H](O)[C@H](O)[C@H]4O)cccc31)c1cccc(O[C@H]3O[C@H](CO)[C@@H](O)[C@H](O)[C@H]3O)c1C2=O`, the inhibition worked out at 17.7%.

`Sc1nc2ccccc2s1`: the inhibition was 52.6%.

Take `CC[C@@]1(O)C(=O)OCc2c1cc1n(c2=O)Cc2c-1nc1cc(F)c(C)c3c1c2[C@@H](N)CC3`: the inhibition is 45.5%.

Take `CC(C)[C@@H]1CC[C@@H](C)C[C@@H]1P(=O)(c1ccccc1)c1ccccc1`: the inhibition was determined as -9.96%.

Take `C[C@@H]1CN(Cc2ncccn2)C[C@H]1c1nc2c(cnn2C2CCOCC2)c(=O)[nH]1`: the inhibition came out at -2.24%.

In the case of `CCN(Cc1ccccc1)C(=O)Cn1c(=O)n(C)c2cnc(-c3ccccc3)nc21`, the inhibition worked out at 31.2%.

As for `O=C(O)c1c2ccccc2cc2ccccc12`, the inhibition was determined as 22.9%.

For the compound `Cc1cc2nc3ccc(N(C)C)cc3[s+]c2cc1N`, the inhibition was 60.9%.

`FC(F)c1nc2ccccc2n1-c1nc(N2CCOCC2)nc(N2CCOCC2)n1`: the inhibition was 29.1%.

With `CC(=O)Nc1ccc(NC(=S)NC(=O)c2ccc(C(C)(C)C)cc2)cc1`, the inhibition amounted to -1.57%.

`O=c1cc(-c2cccc3c2Sc2ccccc2S3)oc(N2CCOCC2)c1`: the inhibition is 82.8%.

Regarding `O=c1c(O)c(-c2ccc(O)cc2)oc2cc(O)cc(O)c12`, the inhibition is 98.8%.

In the case of `CCN(CC)C(=O)Nc1ccc(OCC(O)CNC(C)(C)C)c(C(C)=O)c1` (stereo not given), the inhibition came to 103%.

In the case of `O=C(O)CNC(=O)c1nc(Cl)c2ccccc2c1O`, the inhibition is -6.14%.

In the case of `CN[C@@H]1[C@H](OC2[C@H](O[C@H]3[C@H](O)[C@@H](O)[C@H](N=C(N)N)[C@@H](O)[C@@H]3N=C(N)N)O[C@@H](C)[C@]2(O)C=O)O[C@@H](CO)[C@H](O)[C@H]1O` (stereo not given in full), the inhibition was 17.6%.

In the case of `COC(=O)c1ccccc1O`, the inhibition turned out to be 25.3%.

On to `CCN(CC)CCCN(c1ccccc1)C1Cc2ccccc2C1`, for which the inhibition is 9.47%.

For the compound `CCc1cncnc1N1CCN(Cc2nc3cc(C(F)(F)F)ccc3[nH]2)CC1`, the inhibition came to 2.81%.

For the compound `Cc1ccc(C)c(OCCCC(C)(C)C(=O)O)c1`, the inhibition was found to be 7.2%.

With `O=[N+]([O-])c1cc2nc(O)c(O)nc2cc1[N+](=O)[O-]`, the inhibition amounted to -5.28%.

On to `O=C(/C=C/c1ccc(O)cc1)c1ccc(O)cc1O`, for which the inhibition turned out to be 98.6%.

For the compound `COc1nccc(-c2c(-c3ccc(F)cc3)ncn2[C@H]2CC[C@H](O)CC2)n1`, the inhibition worked out at -0.9%.
